Most compounds without a hit are left out; they make up all but 3.6% or so of the library.
CendR NRP1 mod – alters CendR peptide binding to human NRP-1; O14786; FAM-RPARPAR peptide binding to NRP-1, fluorescence polarization; inhibition, % at 25 µM; 360,000 compounds, 0.85% hits; AID 602438;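 active = inhibition or corrected inhibition above about 18%, plus a signal ratio from 0.5 to 1.5, limit read from the data, passing the limit was not always enough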
Target sequence (O14786 whole entry, looked up): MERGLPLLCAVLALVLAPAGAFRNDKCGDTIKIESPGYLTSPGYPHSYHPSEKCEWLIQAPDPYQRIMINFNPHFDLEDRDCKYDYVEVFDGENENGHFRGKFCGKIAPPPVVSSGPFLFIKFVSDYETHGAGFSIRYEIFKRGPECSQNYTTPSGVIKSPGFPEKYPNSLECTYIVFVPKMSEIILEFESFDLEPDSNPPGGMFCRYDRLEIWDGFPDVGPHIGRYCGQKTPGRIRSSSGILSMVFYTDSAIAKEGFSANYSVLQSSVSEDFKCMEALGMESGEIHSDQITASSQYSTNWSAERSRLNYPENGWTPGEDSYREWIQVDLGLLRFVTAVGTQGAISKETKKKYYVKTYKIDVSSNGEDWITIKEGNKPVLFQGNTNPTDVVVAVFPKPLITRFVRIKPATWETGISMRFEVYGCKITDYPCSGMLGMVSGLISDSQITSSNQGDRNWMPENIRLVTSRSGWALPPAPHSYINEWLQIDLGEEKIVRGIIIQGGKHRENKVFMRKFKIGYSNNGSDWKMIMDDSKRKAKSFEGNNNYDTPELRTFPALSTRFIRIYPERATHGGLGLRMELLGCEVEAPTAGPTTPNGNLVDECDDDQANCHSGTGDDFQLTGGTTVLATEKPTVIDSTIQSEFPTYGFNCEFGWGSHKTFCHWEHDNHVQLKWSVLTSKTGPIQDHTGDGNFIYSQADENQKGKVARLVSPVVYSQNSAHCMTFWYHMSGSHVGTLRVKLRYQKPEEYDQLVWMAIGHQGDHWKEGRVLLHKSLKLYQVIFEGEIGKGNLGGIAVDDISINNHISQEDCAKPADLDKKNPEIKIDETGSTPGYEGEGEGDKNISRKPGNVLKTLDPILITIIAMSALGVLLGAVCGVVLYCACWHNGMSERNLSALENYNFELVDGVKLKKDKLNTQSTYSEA
FAS TE block – FAS thioesterase (human) inhibition; 360,000 compounds, 0.67% hits; recombinant FAS-TE, OMFH fluorogenic substrate, fluorescence endpoint; inhibition, % at 15 µM; P49327;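 active = compounds whose normalised, plate-corrected inhibition of enzyme fluorescence in the single-dose primary screen is 50% or more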;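 also: 0% = DMSO with enzyme and 100% = substrate without enzyme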
CRFBP-R2 block – antagonists of CRF-binding protein/CRF-R2 receptor complex; HEK293 CRF-R2/CRF-BP, CRF-induced calcium fluorescence; inhibition, % at 11.8 µM; 350,000 compounds, 0.59% hits; AID 588475;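 active = inhibition of the ligand-induced calcium signal above about 50% at the single tested concentration, limit read from the data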
Myeloid diff 2 – promotes myeloid progenitor differentiation | ER-HoxA9 myeloid progenitors, lysozyme-GFP differentiation, flow cytometry | calls only at 10 µM | 360,000 compounds, 1% hits;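 active = normalized GFP-positive differentiation at or above the plate's own cutoff, the solvent-only control mean plus 3 SD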;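 also: cells exposed to compound for four days before flow analysis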
NadD block – blocks S. aureus nicotinate mononucleotide adenylyltransferase; purified NadD enzyme, colorimetric absorbance read-out; inhibition, % at 20 µM; 360,000 compounds, 0.78% hits; AID 602399; in the data active = inhibition above about 26%
* = called active by the depositor; i = inactive; ? = inconclusive; . = not tested or not shown; + = active, no number.

SMILES	CendR NRP1 mod	FAS TE block	CRFBP-R2 block	Myeloid diff 2	NadD block
COCCn1c(SCC(=O)c2ccc(F)cc2)nnc1C(C)C	23.5*	-1.7	-10.0	i	2.9
CC(=NNC(=O)c1ccncc1)c1ccccc1Cl	17.6	-2.5	0.6	i	-1.6
CCN1C(=O)[C@H]2[C@@H](c3ccc(-c4ccc(F)cc4)c(OC)c3)N3CCC[C@@]3(C(=O)OC)[C@H]2C1=O	-7.5	12.9	1.1	i	5.2
O=C(COc1ccc(Br)cc1CO)Nc1ccc(F)cc1	26.2*	2.2	-9.2	i	-1.9
Nn1c(SCc2ccccc2)nc2c(cnn2-c2ccccc2)c1=O	22.3*	26.2	8.1	i	-5.3
CCN1C(=O)S/C(=C/c2ccc(Sc3nc4ccccc4[nH]3)o2)C1=O	-54.1	8.0	-27.8	i	15.2
Cc1c(Cc2ccccc2)sc(/N=C/c2c(O)ccc3ccccc23)c1C(N)=O	-160.6	-6.1	6.4	i	35.8*
COc1ccccc1CCC(=O)Nc1ccc(S(=O)(=O)Nc2ncccn2)cc1	-39.2	-8.8	-1.0	i	0.5
CCOC(=O)c1c2c(n(-c3ccc(OC)cc3)c1C)C(=O)C(=O)c1ccccc1-2	34.3*	45.7	15.1	?	1.6
C=CCn1c(SCc2c(C)noc2C)nc2sc(C)c(C)c2c1=O	-1.1	24.6	74.0*	?	0.4
N#Cc1ccc(C23CC4(C2)[C@H](CN(P(=O)(c2ccccc2)c2ccccc2)[C@@H]4c2ccccc2)C3c2ccc(Cl)nc2)cc1 (stereo partly drawn)	-15.6	72.5*	-4.1	i	23.1
CC1CCCC(NC(=O)COC(=O)CCSc2ccccc2)C1C (stereo not drawn)	-0.3	6.5	7.7	i	-3.2
Cc1cccc(NS(=O)(=O)c2cccc(C(=O)N3CCN(c4ccccn4)CC3)c2)c1	-2.0	2.4	115.1*	i	-0.3
NC(=O)c1ccccc1NC(=O)C(c1ccccc1)c1ccccc1	40.2*	-2.3	-7.0	i	-3.1
CC(C)=CCN1CCN(Cc2cc(C(C)C)n[nH]2)CC1CCO (stereo not drawn)	-2.2	-3.4	-8.6	+	-2.2
CCOc1ccc(/C=N/NC(=O)CN2CCCCCCC2)cc1	12.4	-3.4	56.9*	i	3.9
COc1cc(NC(=O)c2cc3ccccc3cc2OC)ccc1NC(=O)c1cccs1	-8.1	21.3	0.7	i	-0.9
FC(F)(F)c1cnc(N2CCC(=NOCc3ccc(Cl)cc3)CC2)c(Cl)c1	3.0	14.0	-4.2	i	4.2
CCCNC(=O)c1ccc(N2CCC3(CC2)CC(c2ccccc2)=NO3)c(NC(=O)Cc2ccc(F)cc2)c1	5.7	6.6	-4.9	i	6.4
CC(C)(C)OC(=O)NCCCCCNC(=O)c1[nH]cnc1C(=O)Nc1cccc(Cl)c1	2.3	0.1	4.6	i	0.2
CC(=O)c1sc2nc(-c3cccs3)cc(C(F)(F)F)c2c1N	21.2	-27.0	-53.7	+	3.2
Cc1cnc(CNC(=O)c2ccc3nc([C@@H]4O[C@H](CO)[C@H](O)[C@H](O)[C@H]4O)[nH]c3c2)cn1	16.1	-4.8	.	i	1.2
CCOc1ccc(-n2c(SCC(=O)Nc3ccc4c(c3)OCO4)nc3ccccc3c2=O)cc1	-3.8	9.0	11.1	i	8.1
CCOC(=O)C1=NOC(Cn2cc(C#N)c(=O)n(C)c2=O)C1 (stereo not drawn)	36.4*	-1.9	9.8	i	0.9
CCCc1cc(=O)[nH]c(SCC(=O)N(CCC#N)c2ccc3c(c2)OCCO3)n1	0.7	-5.2	97.5*	i	0.4
SMILES	CendR NRP1 mod	FAS TE block	CRFBP-R2 block	Myeloid diff 2	NadD block
COc1ccc(NC(=O)Cc2c(SC)c3ccccc3n2Cc2ccccc2)cc1	-1.9	1.8	60.5*	i	4.3
CCCCc1ccc(NC(=O)c2ccc(N(C)S(C)(=O)=O)cc2)cc1	11.1	-3.4	7.1	?	-2.1
CN(C(=O)C1Cc2c(-c3ccc(Cl)cc3)ccnc2O1)c1ccccc1 (stereo not drawn)	13.9	-0.4	.	i	5.1
Cc1csc(SCC(=O)NC2CCC(C)CC2)n1 (stereo not drawn)	0.8	-3.7	4.6	i	-0.8
Cc1ccccc1NC(=O)Nc1c(C)n(C)n(-c2ccccc2)c1=O	19.9	-4.3	-9.4	i	-4.9
CCc1ccc(NC(=O)CCn2nc(C)c(S(=O)(=O)N3CCCCC3)c2C)cc1	23.8*	5.8	3.9	i	-9.4
Cc1cccc(NC(=O)Cn2c(O)c(N=NC(=O)c3ccccc3O)c3ccccc32)c1	-8.8	-10.7	25.4	i	34.9*
CCCC(=O)NC(C)c1nc2ccccc2[nH]1 (stereo not drawn)	-8.0	-2.7	58.1*	i	-4.0
C#CCOCCOCCOCCNc1nc(N2CCN(C(=O)CCCCCCCCCCNC(=O)[C@H]([C@@H](C)CC)n3cc(CCCCCN)nn3)CC2)nc(N2CCN(C(=O)CCCCCCCCCCNC(=O)[C@H]([C@@H](C)CC)n3cc(CCCCN=C(N)N)nn3)CC2)n1	10.9	-104.0	.	i	48.1*

From PubChem
